HepG2 tox = qHTS for Inhibitors of TGF-b: Cytotox Counterscreen; 410,000 compounds, 0.76% hits; Potency, µM (doses to about 46.1 µM), for inactives: at the highest dose activity change, negative = cytotoxicity, actives largely listed as cytotoxic; HepG2 CAGA-GFP viability, ATP luminescence, 18 h; note: potency is the fitted concentration of half-maximal effect
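HepG2 CAGA-GFP cells (1000/well, DMEM with 1% FBS) received compound, then TGF-beta at 500 pg/mL final, and were incubated 18 hours at 37 degrees C. Viability was read by CellTiter-Glo luminescence. Media-only wells were set as complete cell-killing and DMSO as no toxicity.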
TDP1 block = qHTS Assay for Inhibitors of Tyrosyl-DNA Phosphodiesterase (TDP1). recombinant TDP1, AlphaScreen DNA substrate cleavage. AID 485290, 2010. 350,000 compounds, 0.28% hits. Potency, µM (top dose mostly 130 µM), for the others: at the top dose activity change, negative = inhibition, usual class: inhibitors. Tyrosyl-DNA phosphodiesterase 1 (Homo sapiens), Q9NUW8; note: potency is the fitted concentration of half-maximal effect; % is set by controls: 0 for no effect and ±100 for the full control effect; nearly all actives have a fitted effect of over 40% in size
Target sequence (Q9NUW8 whole entry, looked up): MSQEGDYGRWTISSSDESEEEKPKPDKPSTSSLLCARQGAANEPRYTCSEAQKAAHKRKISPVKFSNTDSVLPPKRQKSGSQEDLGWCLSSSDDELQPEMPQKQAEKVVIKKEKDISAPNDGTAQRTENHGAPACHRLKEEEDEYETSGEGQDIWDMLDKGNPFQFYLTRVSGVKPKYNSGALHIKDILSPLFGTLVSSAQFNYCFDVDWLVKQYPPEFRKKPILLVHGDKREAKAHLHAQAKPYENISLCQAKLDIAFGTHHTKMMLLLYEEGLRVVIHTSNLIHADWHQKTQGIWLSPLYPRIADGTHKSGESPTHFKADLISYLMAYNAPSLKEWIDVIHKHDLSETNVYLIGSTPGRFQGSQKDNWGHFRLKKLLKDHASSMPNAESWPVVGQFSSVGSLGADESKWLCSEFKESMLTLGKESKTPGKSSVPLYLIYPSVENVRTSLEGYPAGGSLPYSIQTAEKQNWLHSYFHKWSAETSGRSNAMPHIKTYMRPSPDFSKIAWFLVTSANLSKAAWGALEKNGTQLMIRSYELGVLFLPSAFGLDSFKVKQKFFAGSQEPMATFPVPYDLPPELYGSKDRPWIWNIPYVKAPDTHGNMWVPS
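Signal: AlphaScreen proximity between streptavidin donor and anti-FITC acceptor beads on intact substrate. Reaction: Tdp1 1 nM, substrate 15 nM final, 5 min RT after 15 min compound preincubation.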
TGFb SMAD3 inh = qHTS for Inhibitors of TGF-b. Potency, µM (series often up to 46.1 µM), without a hit: top-dose activity, negative = inhibition, most hits filed as inhibitors. AID 588855, 2011. 410,000 compounds, 1.2% hits. HepG2 CAGA-GFP TGF-b/SMAD3 reporter, GFP fluorescence, 18 h; TGF-beta stimulated, 500 pg/mL final; note: potency is the fitted concentration of half-maximal effect; % is set by controls: 0 for no effect and ±100 for the full control effect; nearly all actives have a fitted effect of over 65% in size
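HEPG2 CAGA-GFP reporter cells (1000/well, DMEM with 1% FBS) received compounds, then recombinant TGF-beta at 500 pg/mL final for 18 hours at 37 degrees C. Per-cell GFP summed per well was normalised to unstimulated and stimulated DMSO controls before curve fitting.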
IL-1B inflam inh = qHTS for Inhibitors of Inflammasome Signaling: IL-1-beta AlphaLISA Primary Screen; THP-1 LPS/ATP IL-1B secretion, AlphaLISA, 16 h; stronger effect = lower value; 360,000 compounds, 4.7% hits; AID 743279, 2014; activity change, % at 57.5 µM; in the data active = activity change below about -50%; inconclusive = mostly about -30% to -49%; note: % is set by controls: 0 for no effect and ±100 for the full control effect
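Secreted IL-1B measured by AlphaLISA bead assay after 16 h compound exposure of THP-1 cells; compounds (final up to 57.5 uM) added 1 h before LPS (250 ng/mL) and ATP (1.25 mM) stimulation; lower signal means less secretion.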
TDP1 cell noCPT = qHTS for Inhibitors of human tyrosyl-DNA phosphodiesterase 1 (TDP1): qHTS in cells in absence of CPT; DT40 Tdp1-/- hTDP1 cells, no CPT, ATP luminescence, 48 h; Potency, µM (doses to about 46.2 µM), without a hit: top-dose activity change, negative = growth inhibition, most hits filed as inhibitors; 420,000 compounds, 15% hits; note: potency is the fitted concentration of half-maximal effect; % is set by controls: 0 for no effect and ±100 for the full control effect; nearly all actives have a fitted effect of over 55% in size
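Compound effects on proliferation are scored in DT40 Tdp1-/-;hTDP1 cells in the absence of CPT. ATP levels (CellTiter-Glo luminescence) are recorded after a ≥48 hr, 37 °C incubation.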
DT40 TDP1 CPT = qHTS for Inhibitors of human tyrosyl-DNA phosphodiesterase 1 (TDP1): qHTS in cells in presence of CPT; chicken DT40 Tdp1-/-;hTDP1 cells + 20 nM CPT, ATP luminescence, 48 h; Potency, µM (titrated, usually from 46.2 µM), inactives show top-dose activity change, negative = growth inhibition, usual class: inhibitors; 420,000 compounds, 12% hits; note: potency is the fitted concentration of half-maximal effect; % is set by controls: 0 for no effect and ±100 for the full control effect; nearly all actives have a fitted effect of over 55% in size
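Cell growth measured by CellTiter-Glo luminescence after a minimum 48 h, 37 C compound exposure with 20 nM CPT in Tdp1-knockout DT40 cells stably expressing hTDP1, seeded 400/well; qHTS titration format.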
Active calls of the source: *; i = inactive; ? = inconclusive; / = no result shown; [ ] = dose if it differs, or a comment. Compounds with a hit are over-represented: about 19% of the library has one in this group of screens. Unless noted, calls come from the whole dose curve; as a rule, active = well fitted curve in the direction sought with a large enough effect; inconclusive = small, poorly fitted or top-dose-only effect, or another doubt; inactive = no such curve, though single readings can be large; an effect the other way counts as inactive or inconclusive.

SMILES	HepG2 tox	TDP1 block	TGFb SMAD3 inh	IL-1B inflam inh	TDP1 cell noCPT	DT40 TDP1 CPT
CCOC(=O)C1(CCOc2ccccc2)CCN(Cc2cccc(OC)c2O)CC1	-24.7%	/	-10.4%	-84.9*	?	?
COc1ccc(OC)c(CNC(=O)c2cc3c(-c4ccc(OC)c(OC)c4)nn(C)c3s2)c1	-8.0%	4.7%	31.7%	/	8.2µM*	?
C[C@@H]1CN([C@@H](C)CO)C(=O)CCCn2nncc2CO[C@@H]1CN(C)S(=O)(=O)c1cccc(C#N)c1	14.0%	/	12.4%	-5.0	-18.1%	-1.7%
Cc1cccc(C(c2sc3nc(-c4ccco4)nn3c2O)N2CCN(c3ccccc3F)CC2)c1 (centres undefined)	-21.6%	7.8%	?	/	-13.3%	-16.6%
CC(C)(C)OC(=O)NCCCCCc1nnc(SCc2ccccc2F)o1	0.4%	0.0%	0.0%	-51.4*	?	?
O=C(CSc1nnc(-c2ccncc2)o1)Nc1ccccc1C(F)(F)F	-17.7%	5.5%	4.3%	8.4	-12.4%	-1.9%
CC(C)C[C@H]1CN([C@@H](CC(C)C)CN2CCC[C@H]2CN2C(=O)C(=O)NC[C@@H]2Cc2ccccc2)C(=O)C(=O)N1CCc1ccccc1	/	/	/	8.4	3.9%	2.7%
Cc1ccccc1-n1c(SCC(=O)N2CCN(c3ccccc3)CC2)nnc1-c1ccncc1	-15.9%	/	-1.3%	4.2	20.6µM*	16.4µM*
CCCCn1c(=O)[nH]c(=O)c2c1nc(-c1ccccc1OC(F)F)n2C	-2.6%	/	2.7%	25.6	-28.9%	3.1%
COc1ccc(/C=C/C(=O)Nc2ccc(C(C)=O)cc2)cc1S(=O)(=O)N1CCOCC1	-4.9%	/	-5.3%	11.9	-21.5%	0.4%
CC(=O)OCC(=O)Nc1ccc([N+](=O)[O-])cc1Cl	-18.2%	1.3%	-5.4%	-5.3	9.6%	21.9%
CN(C)CCNc1nc(Oc2ccccc2)c2sccc2n1	7.0%	/	5.0%	-11.1	-17.1%	-5.4%
COc1cc(C(=S)N2CCN(c3ccccc3Cl)CC2)cc(O)c1O	-57.8%	0.0%	?	8.3	23.1µM*	?
Cc1ccnc(Nc2nc(-c3ccc(F)cc3)cs2)c1	-75.8%	/	-13.7%	-92.7*	?	?
CCc1ccc(C(=O)Cc2cc3cccc(OC)c3oc2=O)cc1	-12.9%	/	5.2%	10.1	-28.1%	-2.4%
O=C(Cn1cccc1)N1CCc2ccccc21	-14.7%	6.6%	-5.3%	-6.8	-5.7%	-18.9%
Cc1cccc(Cn2cnc3c(nnn3Cc3ccc(Cl)cc3)c2=O)c1	-2.2%	-2.1%	-9.5%	0.0	15.8µM*	?
Cc1n[nH]c(=O)[nH]c1=O	/	8.7%[21 µM]	/	/	/	/
O=C(/C=C/c1ccccc1)Nc1cccc(C(=O)NCCCCc2ccccc2)c1	-8.8%	/	2.4%	22.0	18.4µM*	?
O=C(Cn1c(=O)n(Cc2ccco2)c(=O)c2oc3ccccc3c21)Nc1ccc(F)cc1F	-8.9%	0.0%	-3.6%	/	?	?
CC(Nc1cc(N2CCN(S(C)(=O)=O)CC2)ccc1[N+](=O)[O-])c1ccccc1 (centres undefined)	10.4%	11.0%	5.3%	-52.0*	16.4µM*	?
Cn1c(=O)c2c(nc(NCC3CCCO3)n2Cc2cccc(Br)c2)n(C)c1=O (centres undefined)	1.3%	4.8%	-8.1%	0.0	14.6µM*	?
Cn1nc(-c2ccccc2F)c2cc(C(=O)Nc3cc(F)ccc3F)sc21	-33.1%	-1.3%	-15.5%	/	?	?
O=C(Cn1cnc2c(nnn2Cc2ccccc2)c1=O)N1CCN(c2ccccc2)CC1	-5.7%	1.0%	1.2%	-17.5	23.1µM*	?
O=C(Nc1cc(Cl)cc2c1-c1ccc(Cl)cc1C2O)C(Cl)Cl (centres undefined)	-15.2%	/	?	-60.6*	?	23.1µM*
SMILES	HepG2 tox	TDP1 block	TGFb SMAD3 inh	IL-1B inflam inh	TDP1 cell noCPT	DT40 TDP1 CPT
Cc1ccc(N2CCN(C(=O)c3cccn4c(=O)c5ccc(Cl)cc5nc34)CC2C)cc1 (centres undefined)	1.4%	6.4%	3.7%	/	2.5%	-27.2%
NC(=O)c1ccc[n+](CC(=O)OCCC23CC4CC(CC(C4)C2)C3)c1	1.9%	2.0%	-15.3%	-3.8	-24.9%	-11.3%
Cn1c(CCN2CCOCC2)nc2cc(NS(=O)(=O)c3ccccc3)ccc21	1.3%	/	-4.8%	-18.5	?	-11.6%
CC(/C=C/C=C(C)/C=C/C(=O)O)=C\C=C\C=C(C)\C=C\C=C(C)\C=C\C(=O)O	/	2.82µM*	/	/	/	/
C/C(CC(=O)NCc1ccco1)=N\NC(=O)COc1ccc(Cl)cc1Cl	4.2%	6.0%	-13.0%	41.1	20.6µM*	18.4µM*
CCOC(=O)CCS(=O)(=O)c1nc(-c2ccccc2)cc(C(F)(F)F)n1	-119.3%	3.3%	?	-98.8*	0.651µM*	0.411µM*
CC(/C=C\c1ccccc1)=C/C(=O)O	0.2%	1.3%	-6.7%	-19.2	-18.6%	7.8%
O=C(COc1ccccc1)NC1CCN(Cc2ccccc2)CC1	-35.9%	0.0%	-0.7%	8.0	-8.5%	-28.2%
COCCN1C(=O)N[C@@H](c2ccc(Br)cc2)C(C(=O)OC)=C1C	/	4.4%	/	/	/	/
COc1ccc(Br)cc1C1C(C(=O)Nc2ccc(C)cc2C)=C(C)Nc2ncnn21 (centres undefined)	-2.7%	5.5%	-4.2%	/	-25.1%	-8.4%
O=C(CCCc1nc(-c2ccc(Cl)cc2)no1)NCc1ccco1	-19.8%	1.2%	-18.8%	/	11.6µM*	7.31µM*

Source: PubChem BioAssay
